Screens as filed in PubChem.
SARS PLpro yeast – inhibitors of SARS-CoV papain-like protease in yeast | 330,000 compounds, 0.19% hits | AID 485353 | Potency, µM (titrated, usually from 32.9 µM), for the others: top-dose activity, positive = growth rescue, actives largely listed as activators | S. cerevisiae expressing SARS-CoV PLpro, growth rescue; calls by dose curve; further: potency means the concentration at half of the fitted maximal effect; 0% is about no effect; nearly all actives have a fitted effect of over 55% in size
HCMV antiviral – blocks human cytomegalovirus replication | activity change, negative = inhibition, % at 57.5 µM | AID 1259415 | HFF cells, HCMV-luciferase reporter, 72 h; hits give low values | 410,000 compounds, 4.5% hits; in the data active means activity change below about -60%; inconclusive means no clear call, values can overlap the other calls; inactive means above about -39%; further: on the % scale 0 is the no-effect control and ±100 the full control effect
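Steps: HFFs plated, 16 h 37C; compounds added; HCMV-luciferase added to MOI 1 PFU/cell; 72 h 37C; OneGlo reagent, 5 min room temperature; luminescence read, normalized to controls.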
HCV inh – HCV inhibition; Huh7.5.1 HCVcc-Cre infection, luciferase reporter, 44 h; Potency, µM (doses to about 41.8 µM), without a hit: at the highest dose activity change, negative = inhibition, usual class: inhibitors; 340,000 compounds, 3.4% hits; AID 651820; further: potency means the concentration at half of the fitted maximal effect; on the % scale 0 is the no-effect control and ±100 the full control effect
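Infectious HCV cell culture screen: compound-treated cells (1,000/well, pre-plated 4 h) are infected with HCVcc-Cre at roughly 0.5 moi and grown 44 h. Infection is quantified by luciferase signal after 15 min substrate incubation at room temperature.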
Sm TGR block – inhibitors of Schistosoma mansoni thioredoxin glutathione reductase; purified TGR, DTNB reduction, TNB absorbance 405 nm; Potency, µM (series often up to 114 µM), for the others: top-dose activity change, negative = inhibition, actives largely listed as inhibitors; 360,000 compounds, 3% hits; AID 485364; further: potency means the concentration at half of the fitted maximal effect; on the % scale 0 is the no-effect control and ±100 the full control effect; nearly all actives have a fitted effect of over 60% in size
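TGR 20 nM + NADPH 100 uM (dispensed conc.), cpd preinc 15 min RT; start with NADPH (500 uM addition) then DTNB (15 mM addition). Kinetic TNB absorbance, 405 nm filter. Four-parameter Hill fit across titration.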
Pf growth 48h – P. falciparum growth inhibition at 48 hours (one generation) | 310,000 compounds, 5.9% hits | AID 504832 | P. falciparum luciferase growth in erythrocytes, 48 h | Potency, µM (titrated, usually from 28.7 µM), for inactives: top-dose activity change, negative = inhibition, hits mostly inhibitors; further: potency means the concentration at half of the fitted maximal effect; on the % scale 0 is the no-effect control and ±100 the full control effect
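Luciferase-expressing P. falciparum in infected erythrocytes (2% hematocrit, 0.1% parasitemia final) in RPMI 1640/0.5% Albumax were exposed to compound for 48 hours at 37 C, 5% CO2; growth read as luminescence.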
Pf growth 96h – P. falciparum growth inhibition at 96 hour, primary screen for plastid delayed-death inhibitors; Potency, µM (titrated, usually from 28.7 µM), inactives show top-dose activity change, negative = inhibition, most hits filed as inhibitors; AID 504834; 320,000 compounds, 6.9% hits; P. falciparum luciferase reporter growth, 96 h; further: potency means the concentration at half of the fitted maximal effect; on the % scale 0 is the no-effect control and ±100 the full control effect
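Cell-based qHTS: luciferase-tagged P. falciparum in erythrocytes (2% hematocrit, 0.05% parasitemia final) incubated with compounds for 96 hours, 37 C, 5% CO2; luciferase detection reagent then added and luminescence measured.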
The depositor's hits bear a star; [ ] = another dose, or the depositor's remark. The list is not random: actives were taken first. Their share in the collection is about 15%. Unless noted, the call rests on the fitted dose curve; in most records, active means well fitted curve in the direction sought with a large enough effect; inconclusive means small, poorly fitted or top-dose-only effect, or another doubt; inactive means no such curve, though single readings can be large; an effect the other way counts as inactive or inconclusive.

What do the screens show for `Cc1cc(NC(=O)CSc2ncccc2C(=O)O)no1`?
SARS PLpro yeast: 0%; HCMV antiviral: -20; HCV inh: 0%; Sm TGR block: -3%; Pf growth 48h: 22%; Pf growth 96h: inconclusive

Results for Cc1ccc(S(=O)(=O)Cc2nc(-c3ccc(C(=O)NCCCOC(C)C)cc3)oc2C)cc1 ?
HCMV antiviral: 12; Sm TGR block: -35%

Results for O=C(NCC1COc2ccccc2O1)c1ccc(NC(=O)C(c2ccccc2)c2ccccc2)cc1 (stereo unspecified) ?
SARS PLpro yeast: 7%; HCMV antiviral: 11; HCV inh: inconclusive; Sm TGR block: 8%; Pf growth 48h: 9.3µM*; Pf growth 96h: inconclusive

What do the screens show for `C=C(C)COc1ccc(-c2n[nH]c(C)c2-c2ccc(OC)c(OC)c2)c(O)c1`?
SARS PLpro yeast: -3%; HCMV antiviral: -84*; HCV inh: 13µM*; Sm TGR block: 5%; Pf growth 48h: inconclusive; Pf growth 96h: inconclusive

Results for COCCNC(C)(CCCCC(=O)O)c1nnnn1-c1c(C)cccc1Cl (stereo unspecified) ?
HCMV antiviral: -9

What do the screens show for `Cc1ccc2c(c1)N(C=Nc1c(C)cccc1Cl)C(c1ccccc1)c1cccn1-2` (stereo unspecified)?
HCMV antiviral: 9

How did OCC1OC(c2ccccc2)OC2COC(c3ccccc3)OC12 (stereo unspecified) do in these assays?
HCMV antiviral: -30; HCV inh: 17%

How did Cc1ccc2nc(/C(C#N)=C\c3ccc(N4CCCCC4)c([N+](=O)[O-])c3)[nH]c2c1 do in these assays?
HCMV antiviral: -62*; HCV inh: 7.1µM*; Sm TGR block: 6%; Pf growth 48h: inconclusive; Pf growth 96h: inconclusive

How did O=C(Nc1ccnn1C1CCN(C(=O)c2ccc(Cl)cc2)CC1)C1CC1 do in these assays?
SARS PLpro yeast: -1%; HCMV antiviral: 20; HCV inh: 8%; Sm TGR block: -1%; Pf growth 48h: 42%; Pf growth 96h: 17%

What do the screens show for `COc1ccc(S(=O)(=O)NCCc2sc3nc(-c4ccc(C)cc4)nn3c2C)cc1F`?
HCMV antiviral: -74*; Sm TGR block: 24%

What do the screens show for `CCN1CCOC(=O)C1CC(=O)Nc1ccc(C(C)=O)cc1` (stereo unspecified)?
HCMV antiviral: 10; Sm TGR block: 22µM*

How did Cc1cc(-c2ccccc2)c2c(=O)n(-c3ccccc3)[nH]c2n1 do in these assays?
SARS PLpro yeast: 16%; HCMV antiviral: -14; HCV inh: -4%; Sm TGR block: 11%; Pf growth 48h: 38%; Pf growth 96h: 0.0037µM*

How did O=C(N/N=C/c1ccc([N+](=O)[O-])s1)c1ccccc1 do in these assays?
SARS PLpro yeast: -34%; HCMV antiviral: inconclusive; HCV inh: inconclusive; Sm TGR block: -13%; Pf growth 48h: inconclusive; Pf growth 96h: -3%

Results for CCCCn1c(=NC(=O)C(C)(C)Oc2ccc(Cl)cc2)c(C(=O)OCC)cc2c(=O)n3ccccc3nc21 ?
HCMV antiviral: 33; Sm TGR block: 3%

Results for COC(=O)Cn1c2c(c3cc(C)ccc31)CCCC2 ?
SARS PLpro yeast: -1%; HCMV antiviral: -22; HCV inh: -10%; Sm TGR block: 0%; Pf growth 48h: -5%; Pf growth 96h: 30%

How did Cc1ccccc1C(=O)N/N=C/c1ccc([N+](=O)[O-])s1 do in these assays?
SARS PLpro yeast: -49%; HCMV antiviral: -96*; HCV inh: inconclusive; Sm TGR block: -35%; Pf growth 96h: 2.1µM*

Results for C=CCNC(=S)Nc1sc2c(c1C(=O)OCC)CCN(C(=O)OCC)C2 ?
HCMV antiviral: -11; HCV inh: 6%; Sm TGR block: -17%; Pf growth 48h: 13µM*; Pf growth 96h: inconclusive

How did O=Cc1cc(OCc2ccccc2)ccc1[B-](F)(F)F do in these assays?
HCMV antiviral: -19; HCV inh: inconclusive

What do the screens show for `Cc1c(C(=O)Nc2ccc3nc(N4CCOCC4)sc3c2)oc2ccccc12`?
SARS PLpro yeast: -4%; HCMV antiviral: 0; HCV inh: 11µM*; Sm TGR block: -5%; Pf growth 48h: 10µM*; Pf growth 96h: inconclusive

How did CCCN(C(=O)c1c(CC)noc1C)c1c(N)n(Cc2ccccc2)c(=O)[nH]c1=O do in these assays?
SARS PLpro yeast: -10%; HCMV antiviral: -1; HCV inh: 8%; Sm TGR block: 1%; Pf growth 48h: 2%; Pf growth 96h: -21%

How did c1ccc(NC2C(c3ccccc3)=Nc3ccccc3-n3nnnc32)cc1 (stereo unspecified) do in these assays?
HCMV antiviral: 3

Results for Cc1c(C(=O)NCc2ccccc2Cl)sc2nc3n(c(=O)c12)CCCCC3 ?
HCMV antiviral: -6; Sm TGR block: -6%

How did O=C(Nc1ccc(Br)cn1)c1ccc(Br)s1 do in these assays?
SARS PLpro yeast: -2%; HCMV antiviral: -99*; HCV inh: inconclusive; Sm TGR block: -23%; Pf growth 48h: 144%; Pf growth 96h: 245%

Results for O=C(Nc1nnc(-c2ccccc2)s1)c1ccccc1F ?
SARS PLpro yeast: 0%; HCMV antiviral: 71; HCV inh: 16%; Sm TGR block: 13%; Pf growth 48h: 116%; Pf growth 96h: 83%

What do the screens show for `Cc1noc(C)c1CSCC(=O)Nc1cc(C(F)(F)F)ccc1N1CCCCC1`?
SARS PLpro yeast: -13%; HCMV antiviral: -14; HCV inh: inconclusive; Sm TGR block: 0%; Pf growth 48h: 4.7µM*; Pf growth 96h: inconclusive

How did Cn1c(N)c(C(=O)COC(=O)c2ccccc2C(=O)c2ccc(Cl)c([N+](=O)[O-])c2)c(=O)n(C)c1=O do in these assays?
SARS PLpro yeast: 1%; HCV inh: 11µM*
